Among the data in PubChem BioAssay are inhibition values, retold here.

The source made the active and inactive calls. How the calls were made is not given here.

Pantothenate synthetase (Mycobacterium tuberculosis (strain ATCC 25618 / H37Rv)), sequence (P9WIL5 whole entry, looked up): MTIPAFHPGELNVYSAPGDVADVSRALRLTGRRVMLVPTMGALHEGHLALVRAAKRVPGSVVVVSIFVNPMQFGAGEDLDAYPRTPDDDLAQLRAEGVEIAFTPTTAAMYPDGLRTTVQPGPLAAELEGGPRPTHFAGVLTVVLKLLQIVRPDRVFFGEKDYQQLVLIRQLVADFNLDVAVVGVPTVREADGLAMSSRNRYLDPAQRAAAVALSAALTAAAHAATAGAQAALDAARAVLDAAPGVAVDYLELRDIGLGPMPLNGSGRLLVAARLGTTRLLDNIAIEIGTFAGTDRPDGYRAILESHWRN

This test addresses Pantothenate synthetase (Mycobacterium tuberculosis (strain ATCC 25618 / H37Rv)) (UniProt P9WIL5). As to the kind of experiment: Coupled enzyme confirmation of inhibitors against recombinant Mtb PanC (AID 375).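 Further: 0% = full reaction with vehicle and 100% = no enzyme background.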 The note with it: coupled enzyme assay; at 10 µM, hits give high values.
One may read the inhibition as how much of the control response was suppressed. As for `CC(C)Cn1c2c(c(O)c(C(=O)Nc3ncccc3O)c1=O)CCCC2`, the inhibition was 0% (inactive).

For the compound `C=CCc1ccccc1OCC(O)CNC(C)C` (stereo not given), the inhibition is 8% (inactive).

With `CCOC(=O)c1oc2ccccc2c1CSc1nnnn1-c1ccc(OC)cc1`, the inhibition was 1% (inactive).

As for `COc1cccc(C(=O)Nc2cc(NC(=O)c3ccco3)ccc2OC)c1`, the inhibition is 3% (inactive).

In the case of `O=C1CC(c2ccccc2)NC(=O)N1` (stereo not given), the inhibition is 0% (inactive).

`CSCCC(NC(=O)c1ccco1)C(=O)O` (stereo not given): the inhibition was 0% (inactive).

Consider `CCc1ccc(NS(=O)(=O)c2cccs2)cc1`, for which the inhibition is 0% (inactive).

Consider `CCOC(=O)N1CCC(NC(=O)c2ccc3nc(N4CCOCC4)sc3c2)CC1`, for which the inhibition was 5% (inactive).

For the compound `O=C(CNC1CCCCCC1)Nc1ccc(S(=O)(=O)NC2CC2)cc1`, the inhibition was 2% (inactive).

`COc1ccccc1N1C(=O)CC(Sc2nc(C)cc(C)n2)C1=O` (stereo not given): the inhibition was 0% (inactive).

Regarding `Cc1ccc(N(C(=O)C2CCC(=O)N2)C2(C(=O)NC3CCCCC3)CCCCC2)cc1` (stereo not given), the inhibition is 2% (inactive).

On to `CCSc1cc(C2C(C(=O)OC)=C(C)NC3=C2C(=O)CCC3)c(C)o1` (stereo not given), for which the inhibition was 0% (inactive).

As for `CCOC(=O)C(NC(=O)OC(C)C)(Nc1nccs1)C(F)(F)F` (stereo not given), the inhibition is 2% (inactive).

For the compound `COc1ccccc1NC(=O)NCCCN1CCN(c2cccc(Cl)c2)CC1`, the inhibition is 2% (inactive).

With `CCOc1ccccc1C(=O)NCc1ccc2c(c1)OCO2`, the inhibition is 4% (inactive).

For `CC(=O)N(C(C)=O)c1c(C#N)c(C)n(-c2ccccc2)c1C(=O)c1ccccc1`, the inhibition is 0% (inactive).

`COC(=O)Nc1ccccc1C(=O)N1CCCCC1`: the inhibition is 0% (inactive).

Take `O=C(O)c1[nH]c2ccc(Cl)cc2c1CC(=O)N1CCN(C(=O)c2ccco2)CC1`: the inhibition is 2% (inactive).

`COc1cccc(N2C(=O)C(O)=C(C(C)=O)C2c2ccc(OC)c(OC)c2)c1` (stereo not given): the inhibition is 0% (inactive).

In the case of `CCSc1nnc(N2C(=O)CC(c3ccsc3)C3=C2CC(C)(C)CC3=O)s1` (stereo not given), the inhibition is 0% (inactive).

In the case of `Cc1cc(NC(=O)C23CCC(C)(C(=O)O2)C3(C)C)no1` (stereo not given), the inhibition was 1% (inactive).

Regarding `CC1Cc2ccccc2N1CC(=O)NC(=O)NCc1ccco1` (stereo not given), the inhibition is 2% (inactive).

Turning to `N#CCCCN1C(=O)C(O)(CC(=O)c2ccc3c(c2)OCCO3)c2ccccc21` (stereo not given), the inhibition is 0% (inactive).

`CSc1ccccc1NC(=O)c1c(Br)cnn1C`: the inhibition was 0% (inactive).

Regarding `COc1ccc(-c2nnc3sc(-c4c(OC)cccc4OC)nn23)cc1`, the inhibition is 6% (inactive).

In the case of `CCOC(=O)N1CCC(NC(=O)C2CCC(Cn3c(=O)[nH]c4ccccc4c3=O)CC2)CC1` (stereo not given), the inhibition is 9% (inactive).

Take `CCC1(C(=O)OC)NC(c2cccc(F)c2)C2C(=O)N(C)C(=O)C21` (stereo not given): the inhibition was 3% (inactive).

As to `CCC(=O)c1ccc(O)cc1`, the inhibition is 0% (inactive).

`Cc1cccc(N2CCN(C(=O)C3CCCN(S(=O)(=O)c4c(C)noc4C)C3)CC2)c1C` (stereo not given): the inhibition is 0% (inactive).

On to `COc1ccc(NC(=O)C2CCCN2S(=O)(=O)c2cccc3cccnc23)c(OC)c1` (stereo not given), for which the inhibition is 6% (inactive).

Regarding `CCOC(=O)c1c(C)[nH]c(C)c1C(=O)COc1ccc(NC(=O)c2ccco2)cc1`, the inhibition was 1% (inactive).

Turning to `Cc1cccc(NC(=O)c2oc3c(c2C)C(=O)CC(C)(C)C3)n1`, the inhibition was 9% (inactive).

Turning to `N#Cc1cc2ccc(N3CCOCC3)cc2cc1C#N`, the inhibition was 0% (inactive).

Turning to `Cc1cc(C(=O)OCCO)c(C#N)c(N)n1`, the inhibition is 0% (inactive).

Regarding `O=C(O)c1cc2c(s1)CCCC2`, the inhibition was 0% (inactive).

On to `Clc1ccc(C2=Nn3c(nnc3-c3n[nH]c4c3CCC4)SC2)cc1Cl`, for which the inhibition was 0% (inactive).

For `COc1ccc(-c2nc3c(n2O)CCC/C3=N\O)cc1`, the inhibition was 0% (inactive).

As for `COc1cccc(-c2nnc(SCC(=O)N3CCCc4ccccc43)o2)c1`, the inhibition was 0% (inactive).

`Cc1nnc(Nc2ccccn2)c2ccccc12`: the inhibition was 0% (inactive).

With `CN(C)CCCOC(=O)CCc1ccccc1`, the inhibition was 0% (inactive).
